About 14,000 (4.5%) of roughly 310,000 compounds showed an effect of 50% or more. The effect is printed as a negative number. What follows is part of a selection rich in strong results, with near analogues and random picks from the rest.
The molecules below were run against human ether-à-go-go-related gene (hERG) potassium channel (human, UniProt Q12809) (assay: primary screen, population patch clamp on CHO cells stably expressing hERG; higher = less effect of the substance).
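Note: peak tail current of the secondary pulse compared with the same well before compound.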

human ether-à-go-go-related gene (hERG) potassium channel, sequence (Q12809 whole entry, looked up): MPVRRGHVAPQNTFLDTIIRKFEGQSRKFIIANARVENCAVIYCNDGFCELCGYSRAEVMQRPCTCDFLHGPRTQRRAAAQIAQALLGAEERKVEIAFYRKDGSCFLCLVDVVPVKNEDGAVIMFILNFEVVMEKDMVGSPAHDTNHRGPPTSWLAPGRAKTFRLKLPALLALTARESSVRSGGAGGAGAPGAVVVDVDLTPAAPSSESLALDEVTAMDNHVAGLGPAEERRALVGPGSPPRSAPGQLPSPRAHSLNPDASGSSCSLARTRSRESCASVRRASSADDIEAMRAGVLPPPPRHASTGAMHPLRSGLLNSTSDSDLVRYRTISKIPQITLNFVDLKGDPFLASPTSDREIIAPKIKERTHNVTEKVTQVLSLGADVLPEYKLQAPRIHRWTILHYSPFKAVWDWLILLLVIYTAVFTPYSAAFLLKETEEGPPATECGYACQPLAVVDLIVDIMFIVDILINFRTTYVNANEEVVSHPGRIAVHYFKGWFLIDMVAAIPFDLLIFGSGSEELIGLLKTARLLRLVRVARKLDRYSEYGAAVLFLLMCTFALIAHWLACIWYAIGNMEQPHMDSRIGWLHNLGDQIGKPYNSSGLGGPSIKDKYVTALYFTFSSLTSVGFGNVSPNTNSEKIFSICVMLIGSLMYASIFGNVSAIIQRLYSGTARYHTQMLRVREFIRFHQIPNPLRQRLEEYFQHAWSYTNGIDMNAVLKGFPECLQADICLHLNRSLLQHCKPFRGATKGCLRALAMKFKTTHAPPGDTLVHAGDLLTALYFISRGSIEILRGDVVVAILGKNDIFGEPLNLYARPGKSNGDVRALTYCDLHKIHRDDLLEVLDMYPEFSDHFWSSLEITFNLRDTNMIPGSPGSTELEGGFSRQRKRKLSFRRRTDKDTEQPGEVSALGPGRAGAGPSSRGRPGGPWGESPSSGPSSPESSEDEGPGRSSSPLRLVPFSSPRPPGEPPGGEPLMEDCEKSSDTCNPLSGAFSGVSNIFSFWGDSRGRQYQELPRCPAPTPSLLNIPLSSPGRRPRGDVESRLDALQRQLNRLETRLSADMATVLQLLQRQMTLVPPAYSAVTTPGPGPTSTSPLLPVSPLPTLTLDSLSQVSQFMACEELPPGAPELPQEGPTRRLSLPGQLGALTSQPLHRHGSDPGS

Structure (SMILES)	hERG current change (%, negative = inhibition) at 10uM [%]
COc1cc(CN(C)CCc2ccccc2)ccc1OCc1ccccc1	-72
Cc1ccc(/C=N/n2c(COc3ccccc3)n[nH]c2=S)s1	14.6
O=C(Cn1ncc(N2CCCC2)c(Br)c1=O)c1ccc(Cl)cc1	-23.1
CCCCNC(=S)NCCN1CCN(C(=S)NCCCC)CC1.Cl	-8.2
COc1cccc(N/C(=N/C(=S)Nc2ccc(C)cc2C)Nc2nc(C)cc(C)n2)c1	0.704
CCC(C)(C)C1CCc2[nH]nc(C(=O)NC(C)C)c2C1 (stereo not shown)	12.7
COCC(=O)OCC(=O)N1N=C(c2ccc(Cl)cc2)CC1c1ccco1 (stereo not shown)	-28.1
Cc1cc(C)c(S(=O)(=O)c2c(C)cccc2C)c(OCC(C)C)n1	2.76
C=CCn1c(=N)c(S(=O)(=O)c2ccc(C)c(C)c2)cc2c(=O)n3ccccc3nc21	14.3
COc1cc(CNCc2ccccn2)ccc1OCC(=O)NC1CCCCC1.Cl	-14.5
N#CC(C#N)=C1C=CC=CN1/C(=C\c1ccco1)C(=O)c1ccccc1	-57.8
CCC(c1nnnn1CCOC)N1CCN(C(=O)c2ccco2)CC1.Cl (stereo not shown)	9.17
O=C(O)CCCCCCCCCCP(=O)(c1ccccc1)c1ccccc1	-7.05
CCOc1cccc2sc(N(CCCN(C)C)C(=O)c3ccc(S(=O)(=O)N(C)Cc4ccccc4)cc3)nc12.Cl	-40.4
CCN(CC(=O)NCc1cccs1)S(=O)(=O)c1cccc(C(C)=O)c1	0.039
Cc1ccc(C)c(S(=O)(=O)N2CCN(C(=O)Cn3c(C(F)(F)F)nc4ccccc43)CC2)c1	-1.16
O=c1[nH]c(/C=C/c2cccc3ccccc23)nc2ccccc12	36.4
O=S(=O)(NC1CCCCC1Sc1ncccn1)c1ccccc1 (stereo not shown)	-5.72
COc1cccc(N2CCN(C3CC(=O)N(c4cccc(Cl)c4)C3=O)CC2)c1 (stereo not shown)	-14.4
Cc1cccc(C(=O)OCCN2CCOCC2)c1.Cl	12.3
COc1ccc(C2c3ccc(O)cc3Oc3ncn(Cc4ccco4)c(=N)c32)cc1OC (stereo not shown)	-74.4
CC(=O)Nc1cccc(OCc2cnc(Cl)s2)c1	11.4

Structure (SMILES)	hERG current change (%, negative = inhibition) at 10uM [%]
OC(Cn1c2ccccc2c2ccccc21)C[n+]1cccc2ccccc21.[O-][Cl+3]([O-])([O-])[O-] (stereo not shown)	-33.5
CCCOc1ccc2oc(=O)c3c(c2c1)CCCN3C(=O)CN1CCCC(C(=O)OCC)C1 (stereo not shown)	-65.5
CC1(C(=O)N/N=C/c2ccc3c(c2)OCO3)CC1(Br)Br (stereo not shown)	-5.57
CCCn1c(CN2CCCCC2CC)nc2c1c(=O)n(C)c(=O)n2C (stereo not shown)	-5.14
Cn1c(=O)n(CCCO)c(=O)c2c1nc1n2CCCN1Cc1ccccc1	-9.65
CCN1CCCC1CN(Cc1cc2cc(OC)ccc2[nH]c1=O)C(=O)NCc1ccccc1 (stereo not shown)	-46.4
Cc1ccc(S(=O)(=O)n2c(CN3CCCC(C)C3)nc3ccccc32)cc1 (stereo not shown)	-14.6
CCCCOc1ccc(C(=O)NCC(=O)NC(C)CCc2ccccc2)cc1 (stereo not shown)	-4.99
O=C(Nc1ccc2ccccc2c1)c1ccccc1O	24.6
Cn1c(NCc2ccccc2)nc2c1c(=O)n(Cc1ccc(Br)cc1)c(=O)n2C	4.56
CCN1CCN(C(c2ccccc2)c2nnnn2Cc2ccc(OC)cc2)CC1.Cl (stereo not shown)	10.7
Cc1ccccc1C(=O)N1CC(=O)Nc2ccc(F)cc2C1c1ccc(F)cc1 (stereo not shown)	-16.1
CCOCCCNC(=O)c1cc2c(s1)-c1ccccc1SC2	-5.28
CN(C)CCSc1nc(-c2ccccc2)nc2c1CCC2	-61.3
CCOC(=O)c1sc(NC(=O)c2ccc3nc[nH]c3c2)nc1C	8.25
O=C(COc1ccccc1Br)N1CCN(C(=O)c2cccs2)CC1	-32.2
Cc1cccc(NC(=S)N2CCCC2)c1	11.1
COc1cc(OC)c(NC(=O)CN(C)S(=O)(=O)c2ccc3[nH]c(=O)oc3c2)cc1Cl	3.44
Cc1[nH]n(-c2ccccc2)c(=O)c1C=Nc1cnc2ccccc2c1	-8.67
O=C(CN1CCCC1)Nc1ccccc1Sc1ccc(Cl)cc1	-31.1
Cc1ccccc1N1CCN(C(=O)c2ccccc2NC(=O)c2ccccc2C(=O)O)CC1	6.78
CC(=O)c1cccc(S(=O)(=O)N2CCC(c3nc4ccccc4[nH]3)CC2)c1	-56.6

Structure (SMILES)	hERG current change (%, negative = inhibition) at 10uM [%]
O=C(C1=C[C@H](c2ccc(C(F)(F)F)cc2)C[C@H](OCCCCO)O1)N1CCOCC1	-23.7
COc1ccc(C(=O)N2CCC(N3CCN(c4ccccc4)CC3)CC2)cc1.O=C(O)C(=O)O	-57.6
O=C(NCCN1CCOCC1)c1cc(-c2cccs2)nc2ccccc12	-13.1
O=C(NCc1ccc(Cl)cc1)C(=O)Nc1nccs1	20.7
CCOC(=O)N1CCN(c2nc(-c3ccc(Cl)cc3)cs2)CC1	-8.2
COc1ccccc1CN1CC(C(=O)N2CCN(c3ccc(F)cc3)CC2)CC1=O (stereo not shown)	-43
Cn1nc(C(=O)Nc2cccc(C(=O)NC3CC3)c2)c2ccccc2c1=O	-35.3
O=C(Cn1nc2sc3ccccc3n2c(=O)c1=O)c1cccs1	7.63
Cc1csc(NC(=O)c2ccc(Cl)cc2[N+](=O)[O-])n1	-64.8
COCCCNC(=O)Cn1nnc(-c2ccc(NC(=O)c3ccccc3F)cc2)n1	-2.44
CCCCN(CC)S(=O)(=O)c1ccc(C(=O)Nc2nnc(-c3cccs3)o2)cc1	-8.71
CC1CCC(NC(=O)C2CC(=O)N(c3ccc4c(c3)OCCO4)C2)CC1 (stereo not shown)	8.92
COc1ccc(N2C(=O)CC(N3CCN(c4nc5ccccc5s4)CC3)C2=O)cc1 (stereo not shown)	-30.9
CCOc1ccc(NC(=O)[C@@H]2CCCN2C(=O)c2cccs2)cc1S(=O)(=O)N1CCOCC1	6.27
Cc1cccc(COc2coc(CN3CCN(C(=O)c4ccco4)CC3)cc2=O)c1	-50.7
CCc1ccc(CN(C)C(=O)C2CCC(=O)N(Cc3cccc(OC)c3)C2)nc1 (stereo not shown)	-18.8
CCOC(=O)C1CCN(C2CCN(C(=O)c3oc4c(F)cccc4c3C)CC2)CC1	-71.1
COc1ccc(OC)c(CNC(=O)Cn2nc(C)c3c(C)n(-c4ccc(C)cc4)nc3c2=O)c1	3.27
Cc1cccc(C)c1NC(=O)C1(N(Cc2ccco2)C(=O)c2ccccn2)CCCC1	5.95
COc1cccc2cc(C(=O)NCc3ccccc3Br)c(=O)oc12	19
Cc1csc2ncnc(N3CCN(C(=S)Nc4ccc(C(F)(F)F)cc4)CC3)c12	-16.7
Cc1oc(-c2cccc(Cl)c2)nc1CN1CCC(C(=O)N2CCN(c3ccccc3F)CC2)CC1	-69.1

Structure (SMILES)	hERG current change (%, negative = inhibition) at 10uM [%]
Cc1ccc2nc(SCC(=O)Nc3ccc4c(c3)CCC4)[nH]c2c1	8.84
NC(=O)CCn1cnc2ccccc21	6.28
O=C(OCC(=O)N(Cc1ccccc1)Cc1ccccc1)c1ccccc1NCCO	-15.4
COC(=O)CCC(C)N1CCC(Oc2ccc(C(=O)N3CCCC3)cc2)CC1 (stereo not shown)	-11
CCCCS(=O)(=O)Nc1ccc(Cc2ccncc2)cc1	-50.2
Cn1c(SCC(=O)N2CCN(Cc3ccccc3)CC2)nnc1-c1ccncc1	-2.39
CCn1cc(CN2CCC(n3nccc3NC(=O)c3ccccc3C)CC2)cn1	-58.2
Cc1cc(N2CCC(C(=O)NCC3CC3)CC2)nc(-c2ccccc2)n1	-73.1
COc1ccc(N2CCN(C(=O)Cn3cnc4sc(C)c(S(=O)(=O)N5CCOCC5)c4c3=O)CC2)cc1	-20.7
CCN1CCN(CCCOc2ccc(Cl)cc2Br)CC1.O=C(O)C(=O)O	-69
O=C(CSc1nc2c(sc3ccccc32)c(=O)n1CCO)NCc1ccco1	-18.2
N#CCc1nn(-c2ccccc2)c(N)c1C#N	5.46
CC1(C)CC(=O)C(C=NCCN2CCN(C3CC(=O)N(c4ccc(Br)cc4)C3=O)CC2)=C(O)C1 (stereo not shown)	-19.3
CC(=O)c1cc(F)c(N2CCN(C(=O)c3ccco3)CC2)cc1C	-18.5
OCCN(CCCn1c(-c2ccncc2)nc2ccccc21)c1nc(CN2CCCCC2)cs1	23.4
Cc1ccc(S(=O)(=O)Cc2ccc(C(=O)N3CCCCCC3)o2)cc1	-15.4
CCOC(=O)C1(C)NC(c2ccco2)C2C(=O)N(c3ccc(C)cc3)C(=O)C21 (stereo not shown)	11.3
O=C1CC2(CCN(C(=O)c3ccc(F)cc3)CC2)Oc2ccccc21	-76
COc1ccc(CNC(=O)COC(=O)/C=C/c2cccc(Br)c2)cc1OC	30.1
